A selection: hits, their analogues and other compounds. The true share with any hit is near 2.4%.
D2 PAM-1: D2 dopamine receptor (human) potentiation; P14416; HEK293 T-REx D2, calcium flux, EC20 dopamine potentiation; potentiation, % at 10 µM; hit rate 0.34% among 340,000; AID 485347;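 active = potentiation over 3 SD above the plate norm, cut at about 30% in these data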; also: 0% is about no effect
Target sequence (P14416 whole entry, looked up): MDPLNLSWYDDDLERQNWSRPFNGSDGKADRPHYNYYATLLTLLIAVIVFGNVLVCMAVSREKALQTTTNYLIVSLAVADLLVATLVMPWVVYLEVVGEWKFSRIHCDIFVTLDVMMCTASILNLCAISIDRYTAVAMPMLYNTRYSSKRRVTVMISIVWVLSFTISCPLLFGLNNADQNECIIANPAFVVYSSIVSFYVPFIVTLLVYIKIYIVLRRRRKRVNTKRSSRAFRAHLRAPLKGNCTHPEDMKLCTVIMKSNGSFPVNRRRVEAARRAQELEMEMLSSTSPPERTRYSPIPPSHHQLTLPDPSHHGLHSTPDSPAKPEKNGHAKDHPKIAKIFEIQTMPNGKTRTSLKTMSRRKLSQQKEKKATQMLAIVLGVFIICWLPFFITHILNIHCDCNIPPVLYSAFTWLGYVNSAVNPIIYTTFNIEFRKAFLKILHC
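Cells plated with tetracycline inducer and held overnight at 30 C; calcium dye loaded 30–90 min at room temperature; baseline taken, compound added and read 180 s; EC20 dopamine then added and read 180 s.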
D2 antag: antagonists of human D2 dopamine receptor. inhibition, % at 10 µM. hit rate 2% among 340,000. P14416. AID 485344. HEK293 TREx D2 cells, calcium flux, dopamine EC80; in the data active = inhibition above about 30%; inactive = below that, where a call was filed; also: 0% is about no effect
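Measurement of antagonist activity uses fluorescent calcium dye in inducible HEK293 T-REx D2 cells: 10 s baseline, compound addition with 180 s read, EC80 dopamine addition with a further 180 s read.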
D2 ag-1: human D2 receptor agonism in beta-arrestin assay | P14416 | activation, % (concentration not given with the values) | DiscoveRx PathHunter D2 beta-arrestin, luminescence, 90 min; 100% = 57 uM dopamine signal | hit rate 0.084% among 360,000; in the data active = activation above about 40%; inconclusive = between about 15% and that limit
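Agonist mode: compounds alone added to overnight-plated D2 PathHunter cells for 90 min at 37 C, with 57 uM final dopamine (EC100) defining full response. Beta-arrestin recruitment detected by chemiluminescent reagent, read after 1 h at ambient temperature.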
D2 PAM-2: potentiates the human D2 dopamine receptor allosterically. potentiation, % (no concentration beside the values). AID 624464. DiscoveRx D2 beta-arrestin cells, luminescence, 90 min; 100% = 57 uM dopamine signal. P14416. hit rate 0.23% among 360,000; in the data active = potentiation above about 50%; inconclusive = mostly about 30% to 49%
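D2 cells co-treated with compound plus 50 nM dopamine (EC20) for 90 min at 37 deg C to detect potentiation. Beta-arrestin recruitment was read as enzyme-fragment luminescence after 1 h at ambient temperature. Full response was set by 57 uM dopamine.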
D2 ag-2: D2 dopamine receptor (human) agonism; P14416; HEK293 T-REx D2 cells, calcium flux agonist mode; activation, % at 2 µM; hit rate 0.53% among 340,000; AID 485358;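 active = activation over 3 SD above normal in the single-dose calcium agonist read, cut at about 30% in these data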; also: 0% is about no effect
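HEK293 Trex D2 cells, tetracycline-induced, o/n 30 C 5% CO2; no-wash Ca dye, RT 30–90 min; 10-cycle baseline, 23 nl cpd added, kinetic Ca read 180 s; agonist hits = positive Ca response.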
Active calls of the source: *; ? = inconclusive; . = no result shown.

SMILES	D2 PAM-1	D2 antag	D2 ag-1	D2 PAM-2	D2 ag-2
CN(C)S(=O)(=O)c1cccc(NC(=O)CNCC2CCCCC2)c1	-24.1	55.4*	4.0	-21.0	0.1
COc1ccc2c3c(ccc2c1)C(=O)/C(=C/O)CC3	.	.	?	52.3*	.
CN(C)S(=O)(=O)c1cccc(C(=O)NCCOC(=O)c2cc(F)c(F)cc2Cl)c1	13.7	34.2*	1.7	-5.9	-0.4
Cc1csc2nc(COc3ccc(NC(=O)c4ccccc4F)cc3)cc(=O)n12	2.3	.	.	.	0.3
COc1ccc(C(=O)C(C)OC(=O)C2CC3CCCC(C2)C3=O)cc1 (stereo unspecified)	.	.	2.5	-3.3	.
COC(=O)c1c(NC(=O)CN2CCN(c3ccccc3)CC2)c2c(C)cccc2n1C	-0.3	11.4	9.7	18.2	18.3
COc1ccc(COCC(O)CN2CCCCC2)cc1OC (stereo unspecified)	0.5	-15.3	-2.0	-6.5	-1.5
Cc1cc(C)n2nc(C(=O)OCC(=O)NNC(=O)c3ccccc3)nc2n1	-10.4	16.4	4.6	0.3	0.6
COCCNC(=O)CCN1C(=O)c2cccnc2Oc2ccc(C)cc21	-8.6	.	.	.	0.9
CN(C)c1cccc2c(S(=O)(=O)Nc3ccccn3)cccc12	.	-12.0	11.1	54.4*	1.4
COc1ccccc1NC(=O)c1oc2ccccc2c1NC(=O)Cc1ccccc1	-3.3	.	.	.	-0.5
Cc1csc2ncnc(NC3CCN(Cc4ccccc4)CC3)c12	-21.1	78.6*	-1.4	-2.0	-2.6
CCNC(=O)COC(=O)C1CCN(S(=O)(=O)c2ccc3c(c2)OCCO3)CC1	9.2	6.0	0.0	3.5	-0.5
Cc1cc(Cl)c2oc(C(=O)N(C)C3CCOC3)c(C)c2c1 (stereo unspecified)	88.1*	-7.3	-2.1	-14.0	-0.5
Cc1nc2nc(SCC(=O)N(C)Cc3ccccc3)nn2c(C)c1Cc1ccccc1Cl	15.2	.	.	.	0.8
O=C(N/N=C/c1cccc([N+](=O)[O-])c1)c1ccc(Br)cc1	6.0	2.9	2.0	-9.2	-0.1
CNC(=S)N/N=C/c1ccccc1OCC(=O)O	14.0	31.4*	-3.1	-4.6	2.0
COc1ccc(C(NC(=O)CNC(C)=O)C(=O)Nc2ccc(C(C)C)cc2)cc1 (stereo unspecified)	-5.2	36.7*	-1.1	-2.9	0.1
CC1Cc2cc(/C(O)=C3/C(=O)C(=O)N(CCCn4ccnc4)C3c3ccc(F)cc3)ccc2O1 (stereo unspecified)	-1.6	44.2*	-1.2	-3.2	0.7
Cc1ccc(Sc2c(C)nn(C(C)(C)C)c2OC(=O)CC(C)C)cc1	0.3	.	.	.	1.1
CCCCN(CC)CCCNC(=O)c1ccc2c(c1)N(Cc1ccc(C)cc1)C(=O)c1ccccc1S2	-3.7	.	.	.	-0.3
Cc1cccc(CC(=O)N2CC(=O)Nc3ccc(C)cc3C2c2ccc(F)cc2)c1 (stereo unspecified)	22.7	.	.	.	.
Cc1ccc(C(=O)NCCn2cc(SCC(=O)Nc3cc(C)on3)c3ccccc32)cc1	-26.4	32.5*	4.5	1.1	-0.7
Cc1cc(Cl)ccc1OCCCC(=O)NCCCn1ccnc1	0.3	35.7*	-4.0	-7.7	1.5
CC(C)/C=C1\CC/C(=C\c2ccc(N(C)C)cc2)C1=O	-7.3	27.3	-3.8	-3.5	92.1*
SMILES	D2 PAM-1	D2 antag	D2 ag-1	D2 PAM-2	D2 ag-2
COC(=O)c1cc2oc(C)cc2n1CC(=O)Nc1ccc(OC)c(OC)c1	26.3	.	.	.	0.0
Cc1ccc(NC(=O)C(C)Sc2nc(-c3ccccc3)cc(=O)[nH]2)cc1 (stereo unspecified)	-0.8	36.5*	-2.7	-7.5	-0.6
COC[C@H]1CCCN1[C@H]1CS(=O)(=O)N[C@@H]1COCc1ccccc1	.	.	-3.3	-8.6	.
Cc1cc(C)c(-c2cc(C(F)(F)F)no2)c(=O)[nH]1	-10.4	32.3*	2.5	1.1	2.3
COc1ccc(C2C(C#N)=C(C)NC3=C2S(=O)(=O)c2ccccc23)cc1 (stereo unspecified)	31.6*	-23.7	-4.1	-16.4	-0.3
CCC(C)(C)n1nnnc1C(c1ccc(O)c(OC)c1)N1CCc2ccccc2C1 (stereo unspecified)	2.5	35.1*	-1.2	-9.6	0.4
CCN(CCO)C(=S)Nc1cc(S(=O)(=O)N(C)C)ccc1C	-23.6	50.6*	-2.7	-11.4	2.4
Cc1ccc(N2C(=O)CSC23C(=O)N(CC(=O)NCc2ccccc2)c2ccccc23)cc1C (stereo unspecified)	5.4	.	.	.	-0.3
Cc1cc(C)cc(NC(=O)C(Cc2ccccc2)N2Cc3ccccc3C2=O)c1 (stereo unspecified)	-3.7	.	.	.	-0.1
O=c1[nH]cc(NCc2ccccc2)c(=O)[nH]1	.	.	-0.3	-10.1	.
Cc1ccccc1CNC(=O)Cc1ccc(NC(=O)N2CCCCc3ccccc32)cc1	10.4	.	.	.	0.8
CCOc1ccc(C(=O)c2cn(CC(=O)Nc3ccc(F)c(F)c3)c3cc4c(cc3c2=O)OCCO4)cc1	21.7	.	.	.	0.7
Brc1cc2c(cc1C1Nc3ccccc3C3C=CCC31)OCO2 (stereo unspecified)	-2.3	6.0	-0.1	-3.7	0.0
COc1ccc(Nc2ncc3c(n2)CC(c2ccc(C)cc2)CC3=O)cc1 (stereo unspecified)	20.7	36.4*	0.9	0.8	-0.4
COc1ccc(N=Cc2sc(O)c3ccccc23)cc1	-1.1	11.5	?	113.3*	0.4
Clc1ccccc1OCc1nnc(-c2ccccc2Br)o1	-1.9	36.2*	-1.5	-16.5	-1.0
CC(C)c1ccc(-c2nc(N3CCCC3)nc3n[nH]c(N)c23)cc1	44.3*	2.4	-0.9	-5.7	-0.1
CCN(CC)CCCCN1c2ccccc2Sc2ccccc21	-20.1	47.1*	-4.6	-20.3	-0.3
COc1ccc(CCNC(=O)c2cnc3sc(N4CCOCC4)nn3c2=O)cc1OC	0.3	.	.	.	2.9
COc1ccc(CCNC(=O)CSc2nc3ccccc3o2)cc1	4.8	39.2*	-2.8	2.8	-1.4
N#Cc1cnn(-c2ccccc2)c1NC(=O)c1ccccc1F	79.8*	14.2	7.4	-2.5	0.2
CC(=O)c1ccc2c(c1)C1C=CCC1C(c1ccncc1)N2 (stereo unspecified)	1.6	7.4	6.0	86.4*	6.9
O=C(c1ccccc1)N(Cc1ccco1)C1CCS(=O)(=O)C1 (stereo unspecified)	2.1	37.4*	-2.5	-9.0	4.1
Cn1c(C(=O)NCCCN2CCc3ccccc3C2)cc2c(=O)n(C)c3ccccc3c21	-28.0	80.5*	-1.5	-11.9	0.3
COc1cc2c(cc1OC)CN(C(=O)Nc1ccccc1Cl)CC2	-18.3	34.7*	-2.4	0.1	0.9
CN1CCc2c(n(CC(O)CN(CCO)CCO)c3ccccc23)C1=O (stereo unspecified)	11.2	6.5	-5.5	-8.1	-2.9

Screening results from PubChem BioAssay.
